# NPR1 antag: blocks ANP-stimulated signaling of human Npr1 receptor; Potency, µM (doses to about 46.3 µM), without a hit: top-dose activity change, negative = inhibition, usual class: inhibitors; 1.6% of 76,000 active; P16066; HEK293 hNpr1 GloSensor cGMP, ANP-stimulated luminescence; calls by dose curve; further: nearly all actives have a fitted effect of over 60% in size
#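 HEK293 cells stably expressing human Npr1 and cGMP GloSensor pGS-40F, loaded 2 h with 2% GloSensor reagent, given compound 30 min at room temperature. Luminescence read before and 20 min after 0.1 nM hNppA.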
# GPT2 inh: blocks human glutamate pyruvate transaminase 2. 0.25% of 100,000 active. Q8TD30. Recombinant GPT2, coupled pyruvate oxidase/HRP Amplex Red fluorescence. Potency, µM (series often up to 57.7 µM), inactives show at the top dose activity change, negative = inhibition, most hits filed as inhibitors; further: nearly all actives have a fitted effect of over 60% in size
#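 Recombinant GPT2 (10ng/uL) with 250uM a-KG and 2mM L-alanine, 30 min at room temperature, in HEPES pH 7.5 buffer. Pyruvate detected by pyruvate oxidase/HRP/Amplex Red fluorescence after 30 min in the dark; AOA (50uM) as positive control.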
# NIH3T3 tox: cytotoxic compounds in NIH 3T3 cells; NIH 3T3 viability, CellTiter-Glo ATP luminescence, 48-72 h; Potency, µM (titrated, usually from 96.7 µM), inactives show at the top dose activity change, negative = cytotoxicity, actives largely listed as inhibitors; 4.3% of 94,000 active; AID 1345082; further: nearly all actives have a fitted effect of over 55% in size
#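 Cytotoxicity is measured as loss of cellular ATP: NIH 3T3 cells (400/well) are exposed to compound for 48 or 72 hr at 37 °C, then CellTiter-Glo luminescence is imaged after 10 min at room temperature.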
# HEK cytotox: HEK 293 cell cytotoxicity; HEK 293 viability, ATP luminescence (CellTiter-Glo), 48-72 h; Potency, µM (series often up to 115 µM), without a hit: at the highest dose activity change, negative = cytotoxicity, most hits filed as inhibitors; 6.6% of 94,000 active; further: nearly all actives have a fitted effect of over 60% in size
#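 qHTS cytotoxicity; HEK 293, 250 cells/well; compound pinned; 48 or 72 hr, 37 degree Celsius, 5% CO2, 95% humidity; CellTiter-Glo, 10 min RT; luminescence (ATP).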
# FLuc inh: Photinus pyralis luciferase inhibition. 2.5% of 76,000 active. purified P. pyralis luciferase, luminescence, biochemical. AID 1347043. Potency, µM (doses to about 115 µM), usual class: inhibitors; further: nearly all actives have a fitted effect of over 65% in size
# Target sequence (P08659 whole entry, looked up): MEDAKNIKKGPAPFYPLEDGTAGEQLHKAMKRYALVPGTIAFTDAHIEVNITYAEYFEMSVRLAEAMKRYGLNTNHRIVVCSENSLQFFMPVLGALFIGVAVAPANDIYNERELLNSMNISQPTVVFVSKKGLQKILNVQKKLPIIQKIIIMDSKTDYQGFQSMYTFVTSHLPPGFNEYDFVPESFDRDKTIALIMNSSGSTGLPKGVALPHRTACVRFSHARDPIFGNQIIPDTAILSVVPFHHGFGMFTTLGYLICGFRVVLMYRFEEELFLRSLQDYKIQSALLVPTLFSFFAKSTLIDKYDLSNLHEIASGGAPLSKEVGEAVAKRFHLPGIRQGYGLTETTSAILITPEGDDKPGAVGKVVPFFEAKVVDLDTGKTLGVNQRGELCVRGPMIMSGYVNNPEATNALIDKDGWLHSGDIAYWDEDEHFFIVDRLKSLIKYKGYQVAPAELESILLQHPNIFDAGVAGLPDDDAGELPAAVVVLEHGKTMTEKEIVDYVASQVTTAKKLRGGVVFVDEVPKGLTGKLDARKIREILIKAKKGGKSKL
#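 Luminescence read by CCD imager after adding enzyme (10nM final) to wells holding compound, titrated in qHTS. Substrates 10uM each D-luciferin and ATP; buffer 50mM Tris acetate pH 7.5, 10mM Mg acetate, Tween-20, BSA.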
# The depositor's hits bear a star; i = inactive; ? = inconclusive; · = not tested or not shown; ! = not active in a repeat; [ ] = remark or other dose. Most compounds without a hit are left out; they make up all but 10% or so of the library. Unless noted, the call rests on the fitted dose curve; in most records, active means well fitted curve in the direction sought with a large enough effect; inconclusive means small, poorly fitted or top-dose-only effect, or another doubt; inactive means no such curve, though single readings can be large; an effect the other way counts as inactive or inconclusive. On the % scale 0 is the no-effect control and ±100 the full control effect; potency means the concentration at half of the fitted maximal effect.
SMILES,NPR1 antag,GPT2 inh,NIH3T3 tox,HEK cytotox,FLuc inh
COc1ccc(CNc2cc3c(cn2)CN(Cc2ccccc2)CCN3)cc1OC,0%[70.6 µM],3%[88.5 µM],40µM*,63µM*,i
O=[S+]([O-])(CCC(F)(F)F)NC1CCN(Cc2cccc(-c3cccs3)c2)CC1,·,i,22µM*,?,·
COc1ccc(CC(=O)N2CCCN(c3cc(-c4ccc(Cl)cc4)[nH]n3)CC2)cc1,?,?,?,40µM*,i
Cn1c(CN2CCOC[C@H]2c2ncc(-c3ccc(Cl)s3)[nH]2)nc2ccccc21,?,-6%[88.5 µM],89µM*,?,i
COc1cc(CN2CCN(c3noc(C(C)C)n3)CC2CCO)cc(OC)c1 (centres undefined),-4%,?,?,?,i
COCCC(=O)N1CC(Oc2ccc(-c3noc(-c4ccccc4)n3)cc2)C1,20µM*,0%,?,22µM*,13µM*
COc1ccc(CN2CCCC23Cc2ccccc2CNC3=O)cc1OC (centres undefined),·,-8%,-3%,-18%,·
CCn1ccnc1CN(C)C(=O)c1ccc2oc(-c3ccc(C(F)(F)F)cc3)nc2c1,3%,2%,-29%,?,i
COc1ccccc1-c1cn2c(n1)CO[C@@H](CNC(=O)NC(C)C)C2,4%[70.6 µM],i,-3%[138 µM],-10%[172 µM],i
O=C(c1ccc2cc[nH]c2c1)N1CCC(N2CC(OCC3CC3)C23CCCCC3)CC1 (centres undefined),2%,?,?,50µM*,i
Cc1noc2c(NC3CCN(C)CC3)cc(-c3ccccc3)nc12,1%[70.6 µM],-13%[88.5 µM],?,100µM*,i
COc1ccc(-c2cnc3[nH]cc(CC(=O)NCCN(C)C)c3c2)cc1,-12%[70.6 µM],3%[88.5 µM],50µM*,100µM*,i
Cc1ccc(CNC(=O)N2CCCC(Cc3noc(-c4ccccc4)n3)C2)cc1 (centres undefined),4%,i,25µM*,28µM*,i
CN1C[C@@H](NC(=O)c2ccccn2)C[C@H]1c1nc(-c2ccc(Cl)cc2)no1,6%[70.6 µM],?,?,89µM*,71µM*
CC1=C[C@@H](CN(C)CCC#N)[C@H](C(C)C)C[C@H]1Cc1nnc(-c2ccc(C)cc2)o1,?,-6%[88.5 µM],?,50µM*,i
Cc1cc2cc(-c3c(C)noc3C)nc(NCCN(C)C)c2o1,-3%[70.6 µM],5%[88.5 µM],?,100µM*,i
COc1ccc(F)cc1CN1CCC(O)(CN2CCCCC2)C1 (centres undefined),-1%,-28%,-15%,-31%,i
Cc1ccc(CNC(=O)c2ccc3c(c2)CN(CC2=Cc4ccccc4OC2)CCO3)cc1,?,i,?,28µM*,i
Cc1nc(C)c(C(=O)NCC2CCCCC(=O)N2)s1 (centres undefined),6%,5%,i,1%,i
COCc1noc([C@@H]2CC(F)(F)CN2C(=O)C2CCC2)n1,-3%,2%,0%,-2%,i
CCCC(=O)Nc1ccccc1-c1cccc(NC(C)=O)c1,5%,-17%,-1%,2%,i
COc1ccccc1CNC[C@H]1Cn2c(-c3cccc(Cl)c3)cnc2CO1,0%[70.6 µM],i,?,79µM*,i
CCOC(=O)C1(Cc2cccc(C(F)(F)F)c2)CCN(Cc2cc(C(C)C)n[nH]2)CC1,?,?,?,25µM*,i
Cc1noc(C)c1-c1cc2c(cc(C)n2C)c(-c2cccnc2)n1,4%[70.6 µM],-19%[88.5 µM],?,?,i
CCN1CCC2(Cc3ccccc3CN([S+](=O)([O-])c3ccccc3)C2)C1 (centres undefined),·,1%,?,?,·
SMILES,NPR1 antag,GPT2 inh,NIH3T3 tox,HEK cytotox,FLuc inh
CN1CCC2(C1)CN(CC1CC1)c1ccc(C(=O)NCC3CC3)cc12 (centres undefined),-6%[70.6 µM],i,?,?,i
C[C@@H]1O[C@@H](O[C@H]2[C@H](Oc3cc(O)c(C(=O)CCc4ccc(O)cc4)c(O)c3)O[C@H](CO)[C@@H](O)[C@@H]2O)[C@H](O)[C@H](O)[C@H]1O,·,7.1µM*,·,·,·
CS(=O)(=O)N1CCOC[C@H](Oc2ccc(C(F)(F)F)cc2)C1,-18%[70.6 µM],-4%[88.5 µM],-17%[138 µM],?,i
Cc1noc(C)c1CN1C[C@@H]2[C@H](C1)N(CCOc1ccccc1)C(=O)C(C)(C)[S+]2(=O)[O-],-1%,5%,16µM*,-23%,i
O=C(Nc1cnc(-c2cccc(Cl)c2)nc1)C1CCCO1 (centres undefined),?,0%,-26%,?,2.8µM*
CN1CC(=O)N(c2ccc(Cl)cc2)Cc2c(NCCCc3ccccc3)ncnc21,-21%,i,32µM*,?,40µM*
COc1cccc(-c2nc(-c3nnn4c3COC(c3ccccc3Cl)C4)no2)c1OC (centres undefined),-2%,i,-10%,-6%,i
O=C(Cc1c[nH]c2ncc(-c3ccccc3)cc12)NCc1ccncc1,2%[70.6 µM],1%[88.5 µM],28µM*,?,i
COc1ccc(Cl)cc1-c1ccc2c(c1)C(=O)N1CCN(C(=O)C3CCCCC3)C[C@@H]1C(=O)N2,2%,3%,45µM*,?,i
CC(C)c1nc(N2CCCC2)ncc1C(=O)O,4%,i,i,13%,i
O=S(=O)(c1ccccc1Cl)N1CCC(c2noc(COCC3CC3)n2)CC1,-26%,-9%,?,?,i
Cc1cc(C)cc(-c2ccc(C=O)cc2)c1,·,-5%[88.5 µM],?,126µM*,·
CC(C)c1cc(CNC(=O)c2ccc(OC3CCN(C(=O)C4CC4)CC3)cc2)on1,?,-19%,-29%,?,i
Cn1cc(-c2cnc(Nc3ccncc3)c3c2CCO3)cn1,2%[70.6 µM],1%[88.5 µM],89µM*,?,i
CCN(Cc1cnn(CC)c1)C(=O)CN1CC2CC(C1)[C@H]1CCCC(=O)N1C2 (some centres undefined),-13%,-11%,3%,4%,i
Cc1cnc(C(=O)N[C@@H]2CCC[C@@H]2C(=O)NCc2ccc(Cl)cc2)cn1,5%,-12%,-15%,-3%,i
Cc1noc(-c2cccc(F)c2)c1C(=O)NCc1ccc2c(c1)OCO2,-9%,0%,?,-30%,i
O=S(=O)(Cc1ccccc1)N1CCC(Oc2ccc(-c3noc(C4CC4)n3)cc2)C1 (centres undefined),?,i,?,40µM*,i
COc1ccc(C(=O)NC2CCN(c3nccc(Nc4ccc(C)cc4)n3)CC2)cc1,·,-5%,?,35µM*,·
